From the supplement of paper PMC11060735 come the findings set out here.

Where “and” joins values, the source holds several entries; their conditions need not be identical. Equal values may be shown once. Where a name gives a salt, the structure may show the parent alone. ± gives the standard deviation of the averaged measurements. The full ranking holds about 1,800 compounds; the median of “GFP- (p16Ink4a-) cell count relative to negative-control wells” is about 0.99, and the lowest 2% start at about 0.5. This excerpt belongs to a sample that is enriched for the lowest values.

The assay has as its system mouse p16Ink4a+/- lung fibroblasts (INKBRITE, bleomycin-injured). The experiment in a line: GFP- (p16Ink4a-) cell count relative to negative-control wells (fold of vehicle); higher = more p16Ink4a- cells surviving. Conditions: 1 µM; 3 days.
Take `CCN1CCC[C@H]1CNC(=O)c1cc(S(N)(=O)=O)ccc1OC` [Levosulpiride]: the GFP- was 0.964.
Next, `Cc1ccc(Nc2nccc(N(C)c3ccc4c(C)n(C)nc4c3)n2)cc1S(N)(=O)=O` [Pazopanib]: 0.999 and 1.07.
Next, `CN1CC[C@@H](c2c(O)cc(O)c3c(=O)cc(-c4ccccc4Cl)oc23)[C@@H]1CO`: 0.807.
To `O=C(O)c1ccccc1` [Benzoic Acid] belongs 1.05.
With `NS(=O)(=O)c1ccc(NC(=O)Nc2ccc(F)cc2)cc1`, the GFP- was determined as 1.06.
Next, `CC1=C(C(=O)OC2CCCCC2)C(c2ccc([N+](=O)[O-])cc2)C2=C(O)CC(C)(C)CC2=N1` (configuration not stated): 0.82.
Next, `CN(NC(=O)CC(=O)NN(C)C(=S)c1ccccc1)C(=S)c1ccccc1` [Elesclomol]: 0.277; `Cn1cc(-c2cnn3c(N)c(Br)c([C@@H]4CCCNC4)nc23)cn1`: 0.988.
For the compound `CCCCN1CCCCC1C(=O)Nc1c(C)cccc1C` (configuration not stated) [Bupivacaine], the GFP- is 1.13.
To `CCN(CC)CC#CCOC(=O)C(O)(c1ccccc1)C1CCCCC1` (configuration not stated) [Oxybutynin] belongs 0.971; to `COc1cc2nccc(Oc3ccc(NC(=O)Nc4cc(C)on4)c(Cl)c3)c2cc1OC` [Tivozanib], 1.01.
`C[C@H](NCc1ccc(OCc2cccc(F)c2)cc1)C(N)=O` [Safinamide] displayed a GFP- of 1.06.
`Cc1ccccc1N1C(=O)c2cc(S(N)(=O)=O)c(Cl)cc2NC1C` (configuration not stated) [Metolazone] came in with a GFP- of 0.905.
To `O=C(O)C1=CO[C@@H](O[C@@H]2O[C@H](CO)[C@@H](O)[C@H](O)[C@H]2O)[C@@H]2C(CO)=CC[C@H]12` [Geniposidic acid] belongs 1.05; to `Cc1nc(NC(=O)N2CCC[C@H]2C(N)=O)sc1-c1csc(C(C)(C)C)n1`, 1.03; to `COc1cccc2c1C(=O)c1c(O)c3c(c(O)c1C2=O)C[C@@](O)(C(C)=O)C[C@@H]3O[C@H]1C[C@H](N)[C@H](O)[C@H](C)O1` [Daunorubicin], 0.754.
Next, `NS(=O)(=O)c1cc2c(cc1Cl)NCNS2(=O)=O` [Hydrochlorothiazide]: 1.06; `CCCC(C)NC(=O)c1ccc(Cl)c(Cl)c1` (configuration not stated): 1.14; `CN1CCN(S(=O)(=O)c2ccc(-c3cnc(N)c(C(=O)Nc4cccnc4)n3)cc2)CC1`: 0.998.
To `O=C1C(Cl)=C(N2CCOCC2)C(=O)N1c1ccc(Cl)c(Cl)c1` belongs 1.05; to `CNC(=O)c1ccc(N2C(=S)N(c3ccc(C#N)c(C(F)(F)F)c3)C(=O)C2(C)C)cc1F` [Enzalutamide], 1.11; to `CN1CC[C@H](c2c(O)cc(O)c3c(=O)cc(-c4ccccc4Cl)oc23)[C@H](O)C1` [Flavopiridol], 0.326.
Compound `COc1ccc(CCc2nc3cc(-c4c(C)noc4C)ccc3n2C[C@H](C)N2CCOCC2)cc1Cl` showed a GFP- of 0.854 ± 0.4.
`Cn1cnc(N)c2ncnc1-2` [3-Methyladenine] displayed a GFP- of 0.988.
Consider `CC(C)C[C@H](NC(=O)CNC(=O)c1cc(Cl)ccc1Cl)B(O)O` [Ixazomib], for which the GFP- worked out at 0.394.
Turning to `Nc1ccc(S(=O)(=O)Nc2ccccn2)cc1` [Sulfapyridine], the GFP- was 0.965.
To `CN1CCOC(c2ccccc2)c2ccccc2C1` (configuration not stated) [Nefopam] belongs 1.1.
Turning to `O=C1NC(=O)/C(=C/c2cccc(C(F)(F)F)c2)S1`, the GFP- amounted to 0.979 ± 0.056.
To `Cc1c(OCC(F)(F)F)ccnc1C[S@@](=O)c1nc2ccccc2[nH]1` [Dexlansoprazole] belongs 0.956.
Next, `COC(=O)[C@]12CCC(C)(C)C[C@@H]1[C@@H]1C(=O)C=C3[C@]4(C)C=C(C#N)C(=O)C(C)(C)[C@@H]4CC[C@@]3(C)[C@]1(C)CC2` [Bardoxolone Methyl]: 0.406.
To `CC1(C)SC2C(NC(=O)[C@H](NC(=O)N3CCNC3=O)c3ccccc3)C(=O)N2C1C(=O)O` (some centres not stated) [Azlocillin sodium salt] belongs 0.956; to `C#Cc1cccc(Nc2ncnc3cc(OCCOC)c(OCCO)cc23)c1`, 0.823; to `C/C(=N\NC(=S)N1CCC1)c1ccccn1`, 0.4.
In the case of `Cc1cc(=O)oc2cc(O)ccc12` [7-hydroxy-4-methyl-2H-chromen-2-one], the GFP- stood at 1.08.
Next, `CCOc1ccn(-c2ccc(F)cc2)c(=O)c1C(=O)Nc1ccc(Oc2ccnc(N)c2Cl)c(F)c1`: 0.736.
On to `CC(C)N(CCCNC(=O)Nc1ccc(C(C)(C)C)cc1)C[C@H]1O[C@@H](n2cc(Br)c3c(N)ncnc32)[C@H](O)[C@@H]1O`, for which the GFP- was 1.01 ± 0.042.
Next, `CC1(C)CCC(c2ccc(Cl)cc2)=C(CN2CCN(c3ccc(C(=O)NS(=O)(=O)c4ccc(N[C@H](CCN5CCOCC5)CSc5ccccc5)c(S(=O)(=O)C(F)(F)F)c4)cc3)CC2)C1` [Navitoclax]: 0.944.
`CC1CNc2c(cccc2S(=O)(=O)N[C@@H](CCCN=C(N)N)C(=O)N2CC[C@@H](C)C[C@@H]2C(=O)O)C1` (some centres not stated) [Argatroban] came in with a GFP- of 1.09.
The compound `Cc1cc(C)c(/C=C2\C(=O)Nc3ccccc32)[nH]1` [Semaxanib] registered a GFP- of 0.862.
Next, `C=C1/C(=C\C=C2/CCC[C@]3(C)[C@@H]([C@H](C)CCCC(C)(C)O)CC[C@@H]23)C[C@@H](O)C[C@@H]1O` [Calcitriol, DN-101]: 1.39; `Cc1ccc(CNc2ncnc3ccc(-c4ccc(CO)o4)cc23)o1`: 0.793; `NCC(=O)Nc1ccc(-n2nc(C(F)(F)F)cc2-c2ccc3c(ccc4ccccc43)c2)cc1`: 1.1.
To `C=CCc1ccc(O)c(-c2cc(CC=C)ccc2O)c1` [Magnolol] belongs 0.993; to `CC(C)C[C@@H](C=O)NC(=O)[C@H](CC(C)C)NC(=O)[C@H](CC(C)C)NC(=O)OCc1ccccc1`, 0.302; to `CC[C@]1(O)C[C@@H]2CN(CCc3c([nH]c4ccccc34)[C@@](C(=O)OC)(c3cc4c(cc3OC)N(C=O)[C@@H]3C45CCN4CC=C[C@](CC)([C@H]45)[C@@H](OC(C)=O)[C@]3(O)C(=O)OC)C2)C1` (some centres not stated) [Vincristine], 0.699.
Next, `Nc1cc(C(Cl)=C(Cl)Cl)c(S(N)(=O)=O)cc1S(N)(=O)=O` [Clorsulon]: 1.08.
`O=C(O)C(O)Cc1ccc(O)c(O)c1` (configuration not stated) [Sodium Danshensu] returned a GFP- of 1.19.
Regarding `CCOC(=O)[C@H](CCc1ccccc1)N[C@@H](C)C(=O)N1Cc2cc(OC)c(OC)cc2C[C@H]1C(=O)O` [Moexipril], the GFP- worked out at 0.982.
In turn, `COC(=O)C1=C(C#N)N=C(C)/C(=C(\O)OC(C)C)C1c1cccc([N+](=O)[O-])c1` (configuration not stated) [Nilvadipine] returned a GFP- of 0.683.
On to `COc1cc2nccc(Oc3ccc(NC(=O)C4(C(=O)Nc5ccc(F)cc5)CC4)cc3)c2cc1OC` [Cabozantinib], for which the GFP- was found to be 0.824.
`COc1c2ccoc2cc2oc(=O)ccc12` [Bergapten] showed a GFP- of 1.08.
Next, `C=CCn1c(=O)c2cnc(Nc3ccc(N4CCN(C)CC4)cc3)nc2n1-c1cccc(C(C)(C)O)n1`: 0.409.
To `Cc1c(C(=O)NN2CCCCC2)nn(-c2ccc(Cl)cc2Cl)c1-c1ccc(I)cc1` belongs 1.06; to `Cc1cc(CN2CCN(c3c(Br)cnc4[nH]c(-c5ccc(N6CCN(C)CC6)cc5)nc34)CC2)no1`, 0.664 ± 0.17; to `CCOC(=O)[C@H](CCc1ccccc1)N[C@@H](C)C(=O)N1CCC[C@H]1C(=O)O` [Enalapril], 1.
Next, `Cc1[nH]c(/C=C2\C(=O)Nc3ccc(S(=O)(=O)Cc4c(Cl)cccc4Cl)cc32)c(C)c1C(=O)N1CCC[C@@H]1CN1CCCC1`: 0.404; `N=C(N)Nc1ccc(C(=O)Oc2ccc3cc(C(=N)N)ccc3c2)cc1` [Nafamostat]: 1.16; `O=C1C[C@@H](c2ccc(O)cc2)Oc2cc(O)cc(O)c21` [Naringenin]: 0.938.
As to `C#C[C@]1(O)CC[C@H]2[C@@H]3CCc4cc(OC)ccc4[C@H]3CC[C@@]21C` [Mestranol], the GFP- is 1.15.
Next, `CS(=O)(=O)N1CCN(Cc2cc3nc(-c4cccc5[nH]ncc45)nc(N4CCOCC4)c3s2)CC1`: 0.676; `Cc1ccc(F)c(NC(=O)Nc2ccc(-c3cccc4[nH]nc(N)c34)cc2)c1` [Linifanib]: 0.965; `C#Cc1cccc(Nc2ncnc3cc4c(cc23)OCCOCCOCCO4)c1` [Icotinib]: 0.916.
To `CCC(=O)N1CCN(c2ccc(-n3c(=O)ccc4cnc5ccc(-c6cnc7ccccc7c6)cc5c43)cc2C(F)(F)F)CC1` [Torin 1] belongs 0.571; to `COCCO/C(O)=C1\C(C)=NC(C)=C(C(=O)OC(C)C)C1c1cccc([N+](=O)[O-])c1` (configuration not stated) [Nimodipine], 1.06; to `Cc1[nH]c(/C=C2\C(=O)Nc3ccccc32)c(C)c1CCC(=O)O` [Orantinib], 1.09.
Next, `NC1(c2ccc(-c3nc4ccn5c(O)nnc5c4cc3-c3ccccc3)cc2)CCC1`: 0.82; `CCOc1ccc(Cc2cc([C@@H]3O[C@H](CO)[C@@H](O)[C@H](O)[C@H]3O)ccc2Cl)cc1` [Dapagliflozin]: 1.12; `Cc1ccc(-n2nc(C)c(N=Nc3cccc(-c4cccc(C(=O)O)c4)c3O)c2O)cc1C` [Eltrombopag]: 0.82.
Compound `C=C1C(=O)[C@@]23C(CC[C@@H]1[C@H]2O)[C@@]12CO[C@]3(O)[C@@H](O)[C@@H]1C(C)(C)CC[C@@H]2O` (some centres not stated) [Oridonin] displayed a GFP- of 0.884.
The compound `O=C(O)CCNC(=O)c1ccccc1` [Betamipron] displayed a GFP- of 1.06.
Next, `NC(=O)N1CCC(CC(=O)N2CCC([C@H]3c4ncc(Br)cc4CCc4cc(Cl)cc(Br)c43)CC2)CC1` [Lonafarnib]: 0.808.
Next, `CCCC(=O)Nc1cccc(NC(=O)c2ccccc2Br)c1`: 1.03.
In the case of `Clc1ccc(C(Cn2ccnc2)OCc2ccsc2Cl)c(Cl)c1` (configuration not stated) [Tioconazole], the GFP- is 0.993.
To `CC(C)C[C@H](NC(=O)[C@H](CCc1ccccc1)NC(=O)CN1CCOCC1)C(=O)N[C@@H](Cc1ccccc1)C(=O)N[C@@H](CC(C)C)C(=O)[C@@]1(C)CO1` [Carfilzomib] belongs 0.433; to `COc1ccc(C(C)=O)c(O)c1` [Paeonol], 1.18.
`CCO/C(O)=C1\C(C)=NC(C)=C(C(=O)OC)C1c1cccc(Cl)c1Cl` (configuration not stated) [Felodipine] yielded a GFP- of 0.531.
Next, `CC(C)=CCC[C@](C)(O[C@@H]1O[C@H](CO[C@@H]2OC[C@@H](O)[C@H](O)[C@H]2O)[C@@H](O)[C@H](O)[C@H]1O)[C@H]1CC[C@]2(C)[C@@H]1[C@H](O)C[C@@H]1[C@@]3(C)CC[C@H](O[C@@H]4O[C@H](CO)[C@@H](O)[C@H](O)[C@H]4O)C(C)(C)[C@@H]3CC[C@]12C` [Gynostemma Extract]: 1.07; `C=C1CC[C@H](O)C/C1=C/C=C1\CCC[C@]2(C)[C@@H]([C@H](C)CCCC(C)(C)O)CC[C@@H]12` [Calcidiol]: 1.2; `Cc1cnc(Nc2ccc(N3CCN(C)CC3)cc2)nc1Nc1cccc(S(=O)(=O)NC(C)(C)C)c1`: 0.779 ± 0.037.
`Cc1ccc(S(=O)(=O)c2ccc([N+](=O)[O-])o2)cc1` displayed a GFP- of 0.415.
`Nc1ncn([C@@H]2O[C@H](CO)[C@@H](O)[C@H]2O)c(=O)n1` [5-azacytidine, Azacitidine] displayed a GFP- of 0.758 ± 0.04.
Next, `C[C@H](CCC(=O)O)[C@H]1CC[C@H]2[C@@H]3C[C@H](O)[C@@H]4C[C@H](O)CC[C@]4(C)[C@H]3CC[C@]12C` [Hyodeoxycholic acid (HDCA)]: 0.901.
The compound `CC1CCN(CC[C@H]2CCCN2S(=O)(=O)c2cccc(O)c2)CC1` registered a GFP- of 0.862.
Next, `FC(F)c1nc2ccccc2n1-c1nc(N2CCOCC2)nc(N2CCOCC2)n1`: 0.711; `CNC(=O)[C@H](Cc1ccccc1)NC(=O)[C@H](CC(C)C)[C@H](CSc1cccs1)C(=O)NO` [Batimastat]: 1.08; `CN1CCN(c2c(F)cc3c(=O)c(C(=O)O)cn4c3c2OCN4C)CC1` [Marbofloxacin]: 1.07.
To `C[C@H](NC(=O)[C@@H](O)c1cc(F)cc(F)c1)C(=O)N[C@@H]1C(=O)N(C)c2ccccc2-c2ccccc21` belongs 0.963.
Compound `COC(=O)[C@H](Cc1ccccc1)NC(=O)[C@@H](N)CC(=O)O` [Aspartame] yielded a GFP- of 0.966.
Compound `CC(C)C1CCC(C(=O)N[C@H](Cc2ccccc2)C(=O)O)CC1` (some centres not stated) [Nateglinide] came in with a GFP- of 1.06.
Next, `Clc1ccc(Nc2nnc(Cc3ccncc3)c3ccccc23)cc1` [Vatalanib]: 0.918; `COC[C@H](NC(=O)c1cnc(C)s1)C(=O)N[C@@H](COC)C(=O)N[C@@H](Cc1ccccc1)C(=O)C1(C)CO1` (some centres not stated) [Oprozomib]: 0.381.
Next, `C[C@@H]1O[C@@H](O[C@H]2[C@H](Oc3cc(O)c4c(c3)O[C@H](c3ccc(O)cc3)CC4=O)O[C@H](CO)[C@@H](O)[C@@H]2O)[C@H](O)[C@H](O)[C@H]1O` [Naringin]: 1.1.
